# Bioassay records deposited in PubChem by several laboratories.
# A selection: hits, their analogues and other compounds. The true share with any hit is near 4.2%.
# S1P4 antagonist = S1P4 receptor antagonists, primary screen, cell-based; 220,000 tested, 0.26% active; Sphingosine 1-phosphate receptor 4 (Homo sapiens), O95977; inhibition, % at 4.98 µM; S1P4-expressing cells, antagonist mode, reporter read-out; in the data active = inhibition above about 29%;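 also: 0% = wells stimulated with agonist and 100% = vehicle wells without agonist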
# Target sequence (O95977 whole entry, looked up): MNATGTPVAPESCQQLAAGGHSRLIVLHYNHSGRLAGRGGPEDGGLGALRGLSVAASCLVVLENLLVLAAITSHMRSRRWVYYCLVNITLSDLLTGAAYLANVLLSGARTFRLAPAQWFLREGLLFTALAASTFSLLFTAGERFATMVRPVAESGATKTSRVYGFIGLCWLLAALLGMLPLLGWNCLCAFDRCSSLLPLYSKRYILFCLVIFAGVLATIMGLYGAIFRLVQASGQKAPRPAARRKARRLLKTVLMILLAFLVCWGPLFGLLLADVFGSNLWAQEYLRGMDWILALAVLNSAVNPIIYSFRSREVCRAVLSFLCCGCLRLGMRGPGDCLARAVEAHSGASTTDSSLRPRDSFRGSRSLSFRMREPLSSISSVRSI
# CHOP inhibitor = inhibitors of CHOP promoter induction, primary screen, cell-based, unfolded protein response, luciferase reporter; CHO-K1 CHOP-promoter luciferase, tunicamycin-induced, 15-18 h; inhibition, % at 10 µM; 220,000 tested, 3.8% active;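 active = compounds that reduced the stress-induced luciferase reporter signal by more than about 70% of percent inhibition, limit read from the data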;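 also: 0% = tunicamycin plus vehicle and 100% = wells without tunicamycin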
# Hsp70 activator = Hsp70 transcriptional activators, primary screen, cell-based, HeLa, Hsp70 promoter luciferase, luminescence, 10 µM; HeLa Hsp70 promoter luciferase reporter; scaled: vehicle 0, proteasome-inhibitor control 100%; activation, % at 10 µM; 200,000 tested, 0.04% active;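 active = activation above the mean across all tested compounds plus 3 SD, cutoff set per campaign, cut at about 5.5% in these data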;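 also: 100% = MG132 at 30 µM as the positive control and 0% = DMSO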
# S1P4 agonist = S1P4 receptor agonists, primary screen, cell-based; Sphingosine 1-phosphate receptor 4 (Homo sapiens), O95977; S1P4-expressing cell line, agonist reporter assay; activation, % at 4.98 µM; 220,000 tested, 0.35% active; in the data active = activation above about 11%;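 also: 0% = DMSO vehicle and 100% = reference agonist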
# CHOP inh conf = retest of CHOP induction inhibitors, confirmation, cell-based | shares compounds with CHOP inhibitor | CHO-CHOP promoter luciferase reporter, tunicamycin-induced, luminescence | inhibition, % at 10 µM | 2,100 tested, 45% active | AID 504437, 2011;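 active = mean of three repeat readings of reporter signal inhibition above a set limit, cut at about 70% in these data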;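 also: 0% = tunicamycin plus vehicle and 100% = wells lacking tunicamycin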
# * = called active by the depositor; / = no result given.
SMILES,S1P4 antagonist,CHOP inhibitor,Hsp70 activator,S1P4 agonist,CHOP inh conf
CC1(C)CC(NC(=O)N2c3ccccc3Sc3ccccc32)CC(C)(C)N1,12.2,-5.0,/,1.4,/
COc1cc(OC)c(/C=N/NC(=O)c2ccc(NC(C)=O)cc2)cc1Br,-2.5,104.0*,-0.4,0.6,-8.6
CCc1c(C)sc(NC(=O)CSc2nc3c(c(C(F)(F)F)n2)CCc2ccccc2-3)c1C#N,4.7,97.0*,0.1,-3.1,71.8*
Cc1ccn2cc(-c3cc4ccccc4oc3=O)nc2c1,1.3,105.4*,-0.4,2.2,87.5*
CC1CCC(C(C)C)C(OC(=O)COC(=O)c2cc(O)ccc2N)C1 (stereo unspecified),-5.6,105.5*,-0.5,2.6,109.2*
COc1ccc(OC)c(NC(=O)Nc2cccc3ccccc23)c1,-2.2,60.8,0.0,-2.7,/
CC(/C=C1\SC(=O)N(CC(=O)Nc2ccc(O)cc2)C1=O)=C\c1ccccc1,-16.2,96.2*,-0.2,2.1,-42.7
CC(C)(C)c1ccc(C(=O)NC(=S)NNC(=O)c2cccs2)cc1,-7.4,107.4*,1.0,2.2,133.7*
O=C(CSc1nc2ccsc2c(=O)n1CC1CCC(C(=O)O)CC1)c1ccc(F)cc1 (stereo unspecified),-10.7,6.3,-0.3,-0.2,/
O=C(NCc1ccccc1)c1cc(-c2ccncc2)nc2ccc(S(=O)(=O)N3CCOCC3)cc12,-3.9,102.6*,-0.3,2.9,107.5*
Cc1ccc(-c2nn(C)c(=O)c3ccccc23)cc1CNC(=O)Cn1nc(-c2ccccc2)c2ccccc2c1=O,0.6,97.2*,-0.2,-0.3,78.5*
CCOc1cccc(CNc2ccc(O)cc2)c1OCc1ccc(Cl)cc1,7.0,109.2*,-0.2,0.2,48.4
O=C(Nc1ccc(-c2nc3ccccc3[nH]2)cc1)c1ccc2c(c1)OCO2,-2.4,104.7*,0.2,-0.2,26.9
Cc1cc2ncn(/N=C/c3ccc4c(c3)OCO4)c2cc1C,1.0,96.3*,0.0,-0.9,66.5
Cc1ccc(S(=O)(=O)N(C)CC(O)Cn2c3ccccc3c3ccccc32)cc1 (stereo unspecified),-43.5,100.9*,-0.4,0.9,41.7
CCOC(=O)c1nn(-c2ccccc2F)c(C)c1C(C)=O,-1.9,27.6,-0.2,-1.4,/
O=C1C2C3C=CC(CC3)C2C(=O)N1/N=C/c1ccccc1O (stereo unspecified),8.4,-1.4,-0.3,-1.7,/
O=C1c2ccccc2S(=O)(=O)N1CC(O)COc1ccc(Br)cc1 (stereo unspecified),-6.7,25.6,-0.4,0.0,/
Cc1ccc(NC(=O)COC(=O)c2ccc([N+](=O)[O-])o2)cc1S(=O)(=O)N1CCCCC1,-4.8,7.3,0.0,0.2,/
CCOc1cc(CNc2ccc(O)cc2)ccc1OCc1ccc(Cl)cc1Cl,-5.7,103.3*,-0.3,-3.6,111.6*
Cc1cccc(N2CCN(S(=O)(=O)c3ccc4c(c3)CCN4C(=O)CCC(=O)O)CC2)c1C,-16.1,35.9,-0.3,2.4,/
O=C1c2cccc3cccc(c23)C(=O)N1OS(=O)(=O)c1ccc(Cl)cc1,-6.5,63.1,-0.2,0.4,/
N#Cc1ccc(C(=O)NC2CCCc3ccccc32)cc1 (stereo unspecified),-26.4,21.3,0.2,-1.2,/
CCOc1ccc(/C=C/C(O)=C2/C(=O)NC3(C)CC2c2ccccc2O3)cc1OC (stereo unspecified),15.6,96.1*,0.8,0.3,63.9
C[C@@H](NCCc1ccc(O)cc1)[C@@H](O)c1ccc(O)cc1,/,-7.2,/,/,/
SMILES,S1P4 antagonist,CHOP inhibitor,Hsp70 activator,S1P4 agonist,CHOP inh conf
COc1ccc(/C=C(\C#N)c2nc3ccc(C)cc3[nH]2)cc1Oc1ccc(C(F)(F)F)cc1[N+](=O)[O-],10.9,101.6*,-0.1,0.2,58.5
C/C=C/Cn1c(SCCCc2ccccc2)nc2c1c(=O)[nH]c(=O)n2C,-3.8,103.5*,-0.2,-0.5,102.6*
O=C(NCc1cccnc1)/C(=C\c1ccc(-c2cccc(Cl)c2)o1)S(=O)(=O)c1ccccc1,24.7,43.1,1.3,-0.5,/
CCOc1ccc(S(=O)(=O)Nc2nc3ccccc3nc2-n2ccc(=NC(=O)c3cccs3)cc2)cc1,16.6,6.8,-0.2,-1.1,/
Cc1ccccc1[C@@H]1C(C#N)=C(N)S[C@H]1C(=O)c1ccccc1,12.1,45.7,-0.3,-0.5,/
COc1cccc(OC)c1OCCCCN1CCCC1,1.0,22.7,-0.1,1.7,/
Nc1nc(-c2ccccc2)c(-c2ccccc2)s1,-1.3,16.4,-0.3,-1.5,/
O=C(O)c1cc(-c2ccncc2)nc2ccc(S(=O)(=O)N3CCOCC3)cc12,-10.6,23.9,-0.2,0.9,/
CCc1nc2c(cnn2-c2ccc(Cl)cc2)c(=O)n1-c1ccc(OC)cc1,16.3,100.8*,-0.2,1.9,87.6*
